The list is not random: actives were taken first. Their share in the collection is about 2.8%.
esBAF inh: inhibitors of esBAF chromatin remodeling in mouse ES cells. Bmi1-luciferase knock-in reporter, 24 h; 100% = twice the neutral-well signal. reporter increase, % at 12.5 µM. hit rate 2% among 350,000. AID 602393; in the data active = activation above about 40%; inconclusive = no clear call, values can overlap the other calls;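 also: a rise in the Bmi1 reporter signal indicates esBAF inhibition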
FXN GAA850 act: activators of GAA850 frataxin (FXN) promoter | HEK293 lucGAA850 FXN promoter luciferase reporter, 24 h; percent of 10 µM SAHA response | activation, % at 6 µM | hit rate 0.56% among 360,000;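 active = activation above the average of all compounds screened plus 3 SD, cutoff fixed separately per campaign, cut at about 7.5% in these data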
MITF TRPM1 HTS: activators of MITF-driven TRPM1 promoter activity in SK-MEL-5 cells. SK-MEL-5 TRPM1-promoter luciferase, 24 h; % of positive control, neutral wells = 0. activation, % at 12.5 µM. hit rate 0.75% among 300,000. AID 588334;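 active = mean activation of at least 80% with every replicate also reaching 80%; inconclusive = mean reaches 80% but some replicate falls short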
Wnt bcat act: Wnt/beta-catenin pathway activation; Wnt/beta-catenin reporter cell assay, activator, plate reader; activation, % at 9.35 µM; hit rate 1.2% among 300,000; AID 743398; in the data active = activation above about 30%, passing the limit was not always enough; inconclusive = no clear call, values can overlap the other calls
GAA30 FXN cntr: counter-screen for GAA850 frataxin promoter activators: GAA30 promoter activation. shares compounds with FXN GAA850 act. HEK293 lucGAA30 FXN promoter luciferase, 24 h; DMSO = 0%, 5 µM ipriflavone = 100%. activation, % at 6 µM. hit rate 66% among 1,900. AID 588350;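 active = mean activation above the mean of solvent-only control wells plus 3 SD, cut at about 22% in these data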;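 also: counterscreen of GAA850 promoter hits where activity marks nonselective or luminescence artifacts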
FXN GAA850 conf: GAA850 FXN promoter activation confirmation; shares compounds with FXN GAA850 act; HEK293 lucGAA850 FXN promoter luciferase reporter, 24 h; 100% = activation by SAHA; activation, % at 6 µM; hit rate 86% among 1,900; AID 588351;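 active = mean activation above a set limit taken from the primary screen, cut at about 8% in these data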
A number is an active result; – = inactive; ? = inconclusive; · = no result shown.

SMILES | esBAF inh | FXN GAA850 act | MITF TRPM1 HTS | Wnt bcat act | GAA30 FXN cntr | FXN GAA850 conf
COc1ccc(-c2cnc3cccnn23)cn1 | – | – | · | – | · | ·
COc1ccc(-c2nnc(SCC(=O)c3cccs3)o2)cc1 | · | – | ? | · | · | ·
CCN(CC)S(=O)(=O)c1ccc(N2CCCC2)c(NC(=O)Cc2cc(OC)c(OC)c(OC)c2)c1 | – | 8.4 | – | – | 32 | 8.4
Cc1[nH]c2ccccc2c1/C=C/c1nc2ccccc2c(=O)[nH]1 | 46 | 8.2 | 93 | – | 102 | 38
Cc1ccc(-c2ccnc(-c3ccc(O)cc3)n2)cc1 | · | – | – | – | · | ·
N#C/C(=C\c1ccc(-c2ccc(C(=O)O)cc2)o1)C(=O)Nc1ccc(F)cc1 | – | – | – | – | · | ·
O=C(Nc1ccccc1)[C@@H]1[C@@H](CO)[C@@H]2Cn3c(cccc3=O)[C@@H]2N1Cc1ccccc1Cl | – | · | · | · | · | ·
COCC(=O)Nc1ccc2c(c1)C(=O)N(C)C[C@H](OC)[C@@H](C)CN(Cc1cccnc1)[C@H](C)CO2 | – | · | · | · | · | ·
Cc1noc(C)c1S(=O)(=O)Nc1ccc2c(c1)C(=O)N([C@@H](C)CO)C[C@@H](C)[C@@H](CN(C)Cc1ccc(C(F)(F)F)cc1)OCCCC[C@@H](C)O2 | – | · | · | · | · | ·
CCc1cccc2c(C(=O)CCl)c[nH]c12 | – | 8.2 | – | – | 31.2 | 21.2
CCn1c2ccccc2c2nc3cc(C(=O)O)ccc3nc21 | · | 12 | – | – | 101 | 27
C[C@@H](O)C#Cc1cnc2c(c1)C(=O)N([C@@H](C)CO)C[C@H](C)[C@@H](CN(C)Cc1ccccn1)O2 | – | · | · | · | · | ·
Cc1cc(C)n(-c2nc(NC(C)(C)C)nc(NC(C)(C)C)n2)n1 | · | – | – | · | · | ·
CCc1ccc(NC(=O)CCn2nc(C)c(S(=O)(=O)N3CCCCC3)c2C)cc1 | – | 7.6 | – | – | – | 8.6
Clc1ccc(C=NN2CCCCCC2)c(Cl)c1 | – | – | – | – | · | ·
COc1ccc(Nc2ncnc3c2cnn3-c2cccc(C)c2)cc1OC | – | – | · | – | · | ·
O=C(N/N=C/C(Br)=C/c1ccccc1)c1cnccn1 | 50 | 8.9 | – | 33 | 107 | 39
CC[C@@]12C(=O)N(c3ccc(OC)cc3)C(=O)N1[C@H](c1ccc(Cl)cc1)[C@@H]1C(=O)N(C3CCCCC3)C(=O)[C@@H]12 | – | 10 | – | – | 30 | –
CC1CCC(NC(=O)CCn2ccc3cc(S(=O)(=O)N4CCCC4)ccc32)CC1 (configuration not stated) | – | 8.4 | – | – | – | 8.9
C[C@@H]1CCCCO[C@H](CN(C)C(=O)c2ccccc2)[C@H](C)CN([C@@H](C)CO)C(=O)c2cc(NC(=O)NC3CCCCC3)ccc2O1 | – | · | · | · | · | ·
O=c1[nH]cnc2c1c(-c1ccccc1)cn2-c1ccc(Br)cc1 | · | – | – | – | · | ·
C[C@@H]1CCCCO[C@H](CN(C)Cc2ccc3c(c2)OCO3)[C@@H](C)CN([C@H](C)CO)C(=O)c2cc(NS(C)(=O)=O)ccc2O1 | – | · | · | · | · | ·
COc1ccc(-n2c(=S)[nH]c3cc(C(=O)Nc4ccc(OC)c(OC)c4)ccc3c2=O)cc1 | · | 11 | – | · | – | –
COc1ccc(CC(=O)Nc2ccc3c(c2)OC2(CCCC2)O3)c(OC)c1 | – | – | · | – | · | ·
COc1ccc(C(=O)Nc2nc3cc4c(cc3s2)OCO4)c(OC)c1 | – | – | – | – | · | ·
SMILES | esBAF inh | FXN GAA850 act | MITF TRPM1 HTS | Wnt bcat act | GAA30 FXN cntr | FXN GAA850 conf
Cc1ccc(Nc2nc(N)nc(CSc3nc4ccccc4s3)n2)cc1 | – | 11 | – | · | 40 | 22
Cc1ccc(N2C(=O)N3[C@H](c4ccc(Cl)cc4)[C@@H]4C(=O)N(C5CCCCC5)C(=O)[C@@H]4[C@]3(Cc3ccccc3)C2=O)cc1 | – | 12 | – | – | 43 | 17
CC(=O)Nc1ccc(N/C=C/C(=O)c2ccc(C)o2)cc1 | – | 8.9 | ? | – | 95 | 30
CC1CCN(C(=O)CCC(=O)N2CC(C)Oc3ccccc32)CC1 (configuration not stated) | – | – | – | – | · | ·
Cn1cnc(S(=O)(=O)N2CC[C@H]3[C@H](CO)Nc4ccc(-c5cccc(F)c5)cc4[C@H]32)c1 | – | · | · | · | · | ·
COc1ccc(C=NNC(=S)NN=Cc2ccc(OC)c(OC)c2)cc1OC | – | 8.7 | – | – | 87 | 31
C[C@@H]1CN([C@H](C)CO)C(=O)c2cc(NS(=O)(=O)c3cccs3)ccc2O[C@@H]1CN(C)S(=O)(=O)c1ccccc1 | – | · | · | · | · | ·
COc1ccc(S(=O)(=O)N2CCOCC2)cc1NC(=O)Cc1sc(C)nc1-c1ccc(F)cc1 | – | – | – | – | · | ·
COC(=O)c1ccc(N2C(=O)CC(N3CCN(C(=O)c4ccco4)CC3)C2=O)cc1 (configuration not stated) | – | 11.5 | – | – | – | 8.2
CCOC(=O)CSc1nc(N)c(C#N)c(-c2cccs2)c1C#N | – | – | – | · | · | ·
O=C(NCC1CC1)[C@H]1[C@H](CO)[C@H]2Cn3c(ccc(-c4ccccc4)c3=O)[C@@H]1N2C(=O)C1CC1 | – | · | · | · | · | ·
O=C(O)c1ccc(N/N=C/c2ccc(-c3cccc(Cl)c3)o2)cc1 | ? | 11 | – | – | 112 | 42
COc1cc2c(cc1OC)/C(=C/C(=O)c1ccc(C)cc1)NCC2 | – | 8.2 | – | – | 37.4 | 24.3
Cc1ccc(C)c(-n2cc(CNCCCn3cccn3)c(-c3ccccc3)n2)c1 | – | 11 | – | – | – | –
CCC(=O)N/C(N)=N/c1nc2ccccc2o1 | · | 7.8 | ? | – | 113.2 | 37.4
CCCCCc1ccc(-c2cn(CC3CCCCC3)nn2)cc1 | – | – | – | – | · | ·
CN1c2ccc(-c3ccc(C#N)cc3)cc2[C@@H]2[C@@H](CCN2S(=O)(=O)c2ccc(F)cc2)[C@@H]1CO | – | · | · | · | · | ·
C/C(=N\NC(=O)COc1ccc(C(C)(C)C)cc1)c1cc2ccccc2o1 | · | 9.5 | – | ? | 105 | 39
Cc1ccc(COc2ccccc2C(=S)N2CCCC2)cc1 | 55 | 8.1 | – | – | 51 | 23
CC[C@@]12C(=O)N(c3cccc(Br)c3)C(=O)N1[C@H](c1ccc(Cl)cc1)[C@@H]1C(=O)N(C3CCCCC3)C(=O)[C@@H]12 | – | 11 | – | – | – | 15
CN(C)CC(=O)Nc1ccc2c(c1)[C@@H]1C[C@@H](CC(=O)N(C)C)O[C@@H](CO)[C@@H]1O2 | – | · | · | · | · | ·
CC[C@]12c3[nH]c4ccc(OC)cc4c3CCN1C(=O)C(CC(=O)NCC13CC4CC(CC(C4)C1)C3)C[C@@H]2C(=O)N1CCN(C(=O)c2ccco2)CC1 (some centres not stated) | – | 15 | – | · | – | 11
Cc1cccc(Nc2nc(N)c(C#N)c(CC#N)c2C#N)c1 | · | 8.2 | – | – | 27 | 17
COC(=O)c1c(-c2cccs2)csc1NC(=O)c1cccnc1 | ? | 9.8 | – | · | 69 | 26
COc1ccccc1-c1noc(CCC(=O)N2CCN(c3cc(C)ccc3C)CC2)n1 | – | – | – | – | · | ·
